# 697 NFkB inh = lowers PMA/ionomycin-induced NF-kB signal in 697 B cells | 697 B-cell NF-kB luciferase reporter, 16 h | inhibition, % at 4 µM | 0.33% of 330,000 active | AID 435022; in the data active = inhibition above about 35%
# Shn3 inh set2 = Schnurri-3 reporter inhibition in Clone20 osteoblasts; Clone20 osteoblast Shn3 3'UTR firefly luciferase, 24 h; inhibition, % at 12.5 µM; 0.52% of 360,000 active; AID 588674;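 active = mean inhibition of at least 75% with every replicate also reaching 75%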;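 also: 0% = median of neutral control wells and 100% = pilot-screen positive control compound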
# LMP1 NFkB inh = reduces LMP1-driven NF-kappaB luciferase signal; LMP1-induced NF-kappaB luciferase reporter cells, luminescence; inhibition, % at 12.5 µM; 0.69% of 350,000 active; AID 504558; in the data active = inhibition above about 41%;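 also: 0% = neutral control wells and 100% = reference inhibitor control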
# TRPM1 prom inh = inhibitors of MITF-driven TRPM1 promoter in melanoma cells; SK-MEL-5 TRPM1 promoter luciferase, 24 h; inhibition, % at 12.5 µM; 0.83% of 330,000 active; AID 488899;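 active = mean inhibition across replicates of 60% or more, whatever share of single replicates reaches that level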
# Gli-Sufu antag = blocks Gli-Sufu signaling in a luciferase reporter; Sufu-KO-LIGHT fibroblasts, Gli luciferase reporter luminescence; 0.74% of 340,000 active; inhibition, % at 5 µM; AID 588413;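 active = inhibition above about 55%, limit read from the data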;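 also: 0% = DMSO-treated cells and 100% = wells with medium but no cells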
# Jurkat NFkB inh = lowers PMA/ionomycin-induced NF-kB signal in Jurkat cells; PMA/ionomycin-induced NF-kB luciferase reporter, luminescence; inhibition, % at 4 µM; 0.53% of 330,000 active; in the data active = inhibition above about 50%
# Jurkat NFkB conf = lowers PMA/ionomycin-induced NF-kB signal in Jurkat cells; shares compounds with Jurkat NFkB inh; Jurkat NF-kB luciferase, 16 h; inhibition, % at 4 µM; 27% of 2,700 active; AID 435020;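 active = inhibition reaching about 45% at 4 µM in either replicate, limit read from the data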;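 also: plate controls were PMA/ionomycin stimulated DMSO wells for no effect and unstimulated DMSO wells for full effect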
# 697 NFkB conf = inhibitors of the PMA/ionomycin-induced NF-kB reporter in 697 B cells, retest; shares compounds with 697 NFkB inh; 697 B-cell NF-kB luciferase, 16 h; 35% of 2,000 active; AID 449746; inhibition, % at 4 µM; in the data active = inhibition mostly above about 28%, no sharp cut-off; inactive = mostly below about 22%
# * marks the source's active call; other numbers are inactive results; i = inactive; . = no result shown. Shown are actives, neighbours in structure and some others; about 2.3% of the full set was active somewhere.
SMILES,697 NFkB inh,Shn3 inh set2,LMP1 NFkB inh,TRPM1 prom inh,Gli-Sufu antag,Jurkat NFkB inh,Jurkat NFkB conf,697 NFkB conf
COc1cccc(NC(=O)Nc2nc(-c3ccc(OC)c(OC)c3)cs2)c1,56.4*,75.3,51.6*,80.3*,33.4,89.5*,14.2,3.0
CC1CCN(C(=O)C2CCN(C(=O)c3ccc(C(C)(C)C)cc3)CC2)CC1,-8.8,2.1,-8.1,17.4,-4.7,16.0,.,.
Cc1cc(Cl)c(S(=O)(=O)N2CCCCCC2)cc1OCC(=O)NC1CCCCC1,75.0*,16.4,8.4,16.6,47.9,65.4*,71.2*,69.5*
COc1ccc(S(=O)(=O)Nc2ccc3c(c2)OCO3)cc1OC,-8.3,0.3,-4.9,-9.2,-2.7,-15.0,.,.
Cc1cc(N2CCCCC2)n2ncc(-c3ccccc3)c2n1,i,-1.7,-33.2,8.4,-24.4,-184.8,-63.2,-417.7
CCCCCCCCCn1ccc(=N)cc1,45.4*,59.1,28.5,64.8*,88.8*,92.2*,76.8*,57.8*
O=C(Oc1ccc2ccccc2c1Br)N1CCCCCC1,i,-52.4,-37.0,-42.2,-68.9,-308.3,-102.8,i
CN1CCN(c2ccc(NC(=O)c3ccc(Br)o3)cc2)CC1,-30.9,-77.6,-18.8,-38.8,-58.5,-120.8,.,.
Cc1ccccc1OCC(O)Cn1c2ccccc2c2ccccc21 (stereo not drawn),0.9,5.2,-5.7,-9.7,-1.5,8.5,.,.
c1ccc2sc(NN=C3CCCCCC3)nc2c1,-388.3,17.0,0.8,2.8,-50.7,-155.9,-91.7,-319.5
Cc1ccc(Cc2cnc(NC(=O)c3cccs3)s2)cc1,-299.3,-78.0,-3.8,-71.3,-115.9,-124.4,.,-259.4
C=CCSc1nc(C)c(CCC(C)C)c(=O)[nH]1,8.4,-5.7,-2.4,2.6,-6.8,11.0,.,.
COC(=O)c1nnn(CC(=O)NC(=O)Nc2cccc(C)c2C)c1C(=O)OC,3.9,2.1,4.8,8.0,5.8,6.3,.,.
O=C(CCc1ccccc1)NNC(=S)NC(=O)c1ccccc1,3.1,-17.2,17.2,-6.9,-1.6,11.1,.,.
O=C(c1cc2cc3ccc(Cl)cc3nc2o1)N1CCCCCC1,-180.5,-115.7,-48.9,-97.4,-66.4,-158.7,-90.5,.
O=C(Nc1ccc(/C=C/c2nc3ccccc3o2)cc1)c1c(F)cccc1F,-115.0,1.6,-21.6,-16.8,-87.4,-126.5,.,.
O=C(Nc1cccc(C(=O)O)c1)Nc1ccc2c(c1)OCO2,70.5*,74.4,73.3*,89.3*,-61.7,87.9*,68.9*,69.3*
COc1ccc(C)c2sc(=NC(=O)c3ccc(C(C)=O)cc3)n(C)c12,-358.8,-41.7,-30.8,-75.7,-61.0,-251.1,-136.3,-154.6
O=C(O)c1ccc(N=Nc2c(O)[nH]c3cc(Cl)ccc23)cc1,-332.4,-50.0,-95.4,-102.4,-115.5,-91.4,.,-313.6
Cc1nc(NCc2ccco2)c2c(C)c(C)sc2n1,-281.0,-50.9,-21.9,54.1,13.6,70.4*,57.5*,-43.5
Cc1ccc(-c2nn3c(C)nnc3s2)cc1NC(=O)c1ccc(-c2cccc(Cl)c2)o1,8.9,16.2,15.8,-11.3,23.0,-3.1,.,.
COc1ccc(-n2c(SCC(=O)Nc3ncc(Cl)cc3Cl)nc3ccccc32)cc1,i,.,.,.,.,-64.9,.,i
N#Cc1ccc(C(=O)Nc2ccc3ccccc3c2)cc1,-199.6,-98.4,-25.8,-77.6,22.1,-176.6,-133.4,.
COc1ccc2[nH]c(C(=O)Nc3cccc(C)n3)cc2c1,-281.1,-16.8,.,.,-101.6,-189.5,-96.5,-231.2
Cc1ccc(S(=O)(=O)N2CCN(c3ccc(C(F)(F)F)cc3[N+](=O)[O-])CC2)cc1,-15.7,28.9,-14.5,5.2,9.1,23.0,.,.
SMILES,697 NFkB inh,Shn3 inh set2,LMP1 NFkB inh,TRPM1 prom inh,Gli-Sufu antag,Jurkat NFkB inh,Jurkat NFkB conf,697 NFkB conf
O=C(CC(Nc1ccccc1Cl)C(=O)O)c1ccccc1 (stereo not drawn),-269.3,-76.0,-15.5,7.9,21.8,-255.8,16.6,-52.0
COc1cc(/C=N/O)ccc1OCc1ccc(C(=O)O)cc1,84.8*,90.3*,86.1*,96.4*,-117.5,85.4*,67.1*,48.4*
Cc1ccc(C(=O)/C=C/Nc2ccc3c(c2)OCO3)cc1,-376.3,-15.6,-23.5,-33.3,4.4,-204.7,-23.1,-76.5
O=C(c1cccs1)c1ccc(-c2cccs2)s1,-381.1,-13.3,-14.2,1.0,-0.2,-190.7,-100.4,-283.3
CC(C)Cc1cc(C(C)(C)C)ccc1OC(=S)N(C)C,40.1*,19.0,3.1,3.5,-5.3,51.2*,60.5*,33.3*
Cc1ccc(NC(=O)Nc2cccc(Cl)c2)c(C(=O)O)c1,2.5,-2.0,-1.8,-0.4,-2.9,8.0,.,.
C[C@@H]1C=CC(=O)O[C@@H]1c1ccc(C(F)(F)F)cc1,60.4*,.,.,.,.,97.2*,96.8*,-40.6
O=C(Nc1nc(-c2ccc(F)c(F)c2)cs1)c1ccc(OCC2CCCO2)cc1 (stereo not drawn),50.2*,31.8,33.3,26.6,11.7,58.4*,63.0*,32.8*
CCN=c1scc(-c2ccccc2)n1/N=C/c1ccccn1,i,48.9,3.7,-3.2,-68.0,-198.7,-116.4,i
O=C(O)c1ccccc1C(=O)Nc1cccc([N+](=O)[O-])c1,2.0,-5.6,-2.2,-10.9,0.1,6.7,.,.
Cc1nc2ccccn2c1C(=O)/C=C/c1cccc([N+](=O)[O-])c1,39.8*,-39.6,32.1,70.6*,-4.9,50.8*,18.7,40.6*
CC(NC(N)=O)C(=O)NCC(=O)OCc1ccccc1 (stereo not drawn),21.7,23.6,3.0,-5.3,-4.8,-3.8,.,.
C=C(C(=O)c1ccccc1)C(C(=C)C(=O)c1ccccc1)c1ccc(OC)cc1,i,96.7*,16.7,81.5*,13.9,55.6*,-3.4,-164.4
CC(NC(=O)CN(C)Cc1nc2ccccc2c(=O)[nH]1)c1ccccc1 (stereo not drawn),1.5,-2.8,-0.5,5.5,0.1,0.3,.,.
CC(=O)Nc1nonc1-c1nc2ccccc2n1CCC(C)C,2.6,5.8,0.4,-4.6,.,17.9,.,.
CC(OC(=O)c1cccs1)C(=O)Nc1nc(-c2ccccc2)cs1 (stereo not drawn),5.6,-9.3,-2.4,-24.5,-29.2,-6.0,.,.
Cc1nn(-c2cccc(Cl)c2)c(Cl)c1/C=N/NC(=O)c1cccs1,-313.7,-36.1,-30.8,-15.1,-39.1,-35.7,.,-23.6
O=C(Nc1ccccc1)C1Cc2ccccc2CN1C(=O)c1ccco1 (stereo not drawn),-226.0,-75.4,-40.6,-59.7,-20.5,-150.0,-105.9,.
CCc1ccc(NC(=O)N(CCN(C)C)C(C)c2cccnc2)cc1 (stereo not drawn),-1.1,2.2,0.0,-4.1,0.2,-12.0,.,.
COc1cccc(NC(=O)Nc2cccc(C(=O)O)c2)c1,56.7*,46.8,61.4*,81.4*,-21.6,70.1*,50.0*,58.0*

# Screening data as filed in PubChem BioAssay.
